Results from PubChem BioAssay (NCATS).
Inconclusive results are not listed. Calls come from the whole dose curve; as a rule, active = well fitted curve in either direction with a large enough effect (not every such curve was filed as active); inconclusive = small, poorly fitted or top-dose-only effect, or another doubt; inactive = flat fitted curve, though single readings scatter.

Assay: AP1 Signaling Pathway (AID 357);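 note: ME-180 reporter cells stimulated with EGF at its EC50 level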
Details: ME-180 (cervical carcinoma) AP-1-bla reporter, EGF-induced, beta-lactamase ratio, 5 h; at 17.2 µM (top of the series) unless noted
Procedure, shortened: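 A ratiometric CCF4 readout (405 nm excitation; 460 and 530 nm emission) quantified AP-1-driven beta-lactamase in ME-180 cells after 5 h with compound and EC50 EGF; AC50 values were derived for activators and inhibitors.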
% is set by controls: 0 for no effect and ±100 for the full control effect.

Activity change, negative = inhibition, inactive:
O=C(/C=C/c1ccccc1)c1ccccc1 19.8%
COc1cc(-c2nn3c(COc4ccccc4)nnc3s2)cc(OC)c1OC 0.0695%
CC(=O)c1ccc(O)c(CO)c1 12.6%
CCn1cc(C(=O)NCc2ccccn2)c(=O)c2cc(F)c(N3CCN(C)CC3)cc21 -1.53%
Cc1cccc(OCc2nc(C)cc(=O)[nH]2)c1 9.24%
COC(=O)/C(=C1/Oc2cc(C)oc(=O)c2S1)C(F)(F)F 7.82%
COc1ccccc1C1/C(=C(/O)c2ccc(OC(C)C)cc2)C(=O)C(=O)N1c1cc(C)on1 (centres undefined) -28.1%
CSc1nc(N2CCCC2)c2c(c1C#N)CC(C)(C)OC2 -20.7%
CC(C)CC(NC(=O)OC(C)(C)C)C(=O)NCc1ccccc1 (centres undefined) -7.56%
O=C(NO)c1ccccc1O -4.21%
CCOC(=O)CSC1=C(C#N)C(=O)NC(c2ccc(OC)c(OC)c2)S1 (centres undefined) -12.5%
CCOC(=O)c1[nH]c2cc3c(cc2c1NC(=O)CN1CCc2ccccc2C1)OCO3 -23.5%
c1ccc2c(c1)[nH]c1c(N3CCC4(CC3)OCCO4)ncnc12 -1.63%
CCOC(=O)CSc1nc(N)c(C#N)c(-c2ccc(OC)cc2)c1C#N -27.1%
COC(=O)C1C(=O)CC(C)(O)C(C(=O)OC)C1c1ccccc1F (centres undefined) 0.159%
Cc1cc(=O)oc(C)c1C(=O)NCC(C)NC(=O)c1c(C)cc(=O)oc1C (centres undefined) 0.223%
COCc1cc(C)nc(SCC(=O)Nc2ccc(C)c(C)c2)c1C#N 2.07%
Cc1cc(=O)oc(C)c1C(=O)NCCN1CCOCC1 11.5%
CN(CCCCCC(=O)/C=N/O)Cc1ccccc1 26.2%
O=C1CC(c2ccccc2)n2nc(NS(=O)(=O)c3ccccc3)nc2N1 (centres undefined) 22.4%
Cc1nn(-c2cccc(Cl)c2)c2c1C(c1ccncc1)C(C#N)=C(N)O2 (centres undefined) 17.6%
C=C(Br)CN1CCN(CC(=C)Br)CC1 10.5%
Cc1ccc(Oc2nc3c(c(=O)n(Cc4ccccc4F)c(=O)n3C)n2C)cc1 -27.5%
CSc1nc2sc3c(c2c(=O)n1C1CCCCC1)CCN(C)C3 -0.967%
Cc1ccnc(N2CCN(c3c4c(c(C#N)c5nc6ccccc6n35)CCC4)CC2)c1 -8.81%
CCc1ccc(NC(=O)CSC2=C(C#N)C(c3ccc4c(c3)OCO4)CC(=O)N2)cc1 (centres undefined) -19.8%
CCN(CC)CCCN1C(=O)C(=O)/C(=C(/O)c2ccc3c(c2)CC(C)O3)C1c1ccncc1 (centres undefined) 0.667%
O=C(Cc1ccccc1)Nc1cccc(-c2nnc(-c3ccco3)o2)c1 -23.3%
CCCCOc1cccc(-c2nnc(N)s2)c1 -19.6%
Cc1ccc(SCc2[nH]nc3c2C(c2ccc(C)o2)C(C#N)=C(N)O3)cc1 (centres undefined) -23.1%
CCOC(=O)CCc1c(C)c(C#N)c2[nH]c3ccccc3n2c1=O -16.5%
COc1cc2nc(-c3ccccc3)nc(N3CCCC3)c2cc1OC 24.5%
CC1(C)Cc2c(C#N)c(NCCc3ccccc3)nc(-c3ccco3)c2CO1 14.4%
COc1ccccc1C(=O)N1CCN(Cc2ccc3c(c2)OCO3)CC1 -11.7%
CC1(C)C2CCC1(C)C(OC(=O)CC(=O)O)C2 (centres undefined) 4.82%
CCCCc1nc(NCCNC(=O)c2ccco2)c(C#N)c2c1CSC(C)(C)C2 -22.7%
O=C(NCCN1CCCCC1)c1ccc(=O)oc1 13.4%
Cn1c(=O)cc(NCc2ccccc2)[nH]c1=O 15%
Clc1ccc(SCc2cn3ccsc3n2)cc1 -22.5%
